# Screens deposited in PubChem BioAssay by National Center for Advancing Translational Sciences (NCATS).
# Sampled rows, rich in hits. Any-hit rate of the full collection: about 9.2%.
# NPC1 promoter act: NPC1 promoter activation; Huh7 NPC1 promoter luciferase reporter, 24 h; Potency, µM (highest dose often 9.22 µM), for inactives: top-dose activation, most hits filed as activators; 320,000 tested, 2.4% active; AID 485313; also: % of control where 0% means no effect; nearly all actives have a fitted effect of over 60% in size
#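 Stable NPC1-promoter luciferase Huh7 line; cpd (DMSO) 24 h, 37 °C, 5% CO2; Amplite luciferase reagent 10 min RT; luminescence readout. qHTS format.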
# ELG1 DNA repair: blocks ELG1-dependent DNA repair in HEK293T cells | HEK293T ELG1-luciferase reporter, luminescence, 16 h; DNA damage induced by 5-fluorouridine | Potency, µM (titrated, usually from 46.1 µM), for inactives: at the top dose activity change, negative = inhibition, usual class: inhibitors | 330,000 tested, 2.3% active | AID 504467; also: % is scaled to controls: 0 for no effect and ±100 for the full control effect; nearly all actives have a fitted effect of over 55% in size
#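 Step one: seed 2,000 cells per well. Step two: pin-transfer compound or DMSO alongside 5-fluorouridine. Step three: incubate 16 hr, 37 °C, 5% CO2. Step four: add ONE-Glo, wait 30 min, read luminescence.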
# SMN2 splice up: SMN2 splice variant enhancement | HEK293 SMN2-luciferase splicing reporter, luminescence, 30-36 h | Potency, µM (doses to about 46.1 µM), inactives show at the top dose activity change, positive = activation, actives largely listed as activators | 210,000 tested, 2.8% active | AID 1458; also: % of control where 0% means no effect; nearly all actives have a fitted effect of over 55% in size
#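 HEK293 cells carry an SMN2 minigene-luciferase reporter in which exon 7 inclusion puts luciferase in frame. Cells were seeded at 2000 cells/well, attached for 10-12 hours, then exposed to compounds for 30-36 hours at 37C before ONE-Glo luminescence.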
# FLuc modulator: firefly luciferase modulation, counter-screen for miR-21 project. P08659. purified FLuc, Km substrates, luminescence inhibition. Potency, µM (titrated, usually from 57.5 µM), without a hit: top-dose activity change, negative = inhibition, actives largely listed as inhibitors. 360,000 tested, 6.9% active. AID 588342;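 also: plate controls were vehicle for no effect and reference inhibitor for full effect; nearly all actives have a fitted effect of over 55% in size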
# Target sequence (P08659 whole entry, looked up): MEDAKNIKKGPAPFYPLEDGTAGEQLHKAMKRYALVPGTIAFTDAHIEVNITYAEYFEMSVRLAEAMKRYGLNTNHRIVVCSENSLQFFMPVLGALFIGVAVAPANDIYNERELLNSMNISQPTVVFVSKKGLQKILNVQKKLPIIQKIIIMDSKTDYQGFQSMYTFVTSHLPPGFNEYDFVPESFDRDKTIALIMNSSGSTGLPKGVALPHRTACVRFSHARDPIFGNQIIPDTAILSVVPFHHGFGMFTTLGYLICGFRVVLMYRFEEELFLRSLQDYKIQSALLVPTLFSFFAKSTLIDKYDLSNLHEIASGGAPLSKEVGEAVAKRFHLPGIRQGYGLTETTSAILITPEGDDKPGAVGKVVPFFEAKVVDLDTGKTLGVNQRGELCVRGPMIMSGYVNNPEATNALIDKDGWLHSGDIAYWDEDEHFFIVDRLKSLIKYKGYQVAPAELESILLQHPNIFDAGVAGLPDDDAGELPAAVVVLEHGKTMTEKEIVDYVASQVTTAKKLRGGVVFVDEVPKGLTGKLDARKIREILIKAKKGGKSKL
#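 Purified P. pyralis luciferase, 10 nM final, with Km-level 10 uM D-luciferin and 10 uM ATP in 50 mM Tris acetate pH 7.5, 10 mM Mg acetate, 0.01% Tween-20, 0.05% BSA; 6-point qHTS titration about 60 µM downward; luminescence read.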
# ELG1 genotoxic: genotoxicity induction in ELG1-luciferase HEK293T cells | HEK293T ELG1-luciferase reporter, luminescence, 16 h | Potency, µM (series often up to 46 µM), without a hit: top-dose activity change, positive = activation, most hits filed as activators | 330,000 tested, 1.3% active; also: % of control where 0% means no effect; nearly all actives have a fitted effect of over 60% in size
#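 After overnight (16 hr) compound treatment at 37 °C, ELG1-luciferase HEK293T cells were lysed with ONE-Glo; luminescence quantified 30 min later at room temperature.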
# Rab9 promoter act: Rab9 promoter activation; Huh7 Rab9 promoter-luciferase reporter, luminescence, 24 h; Potency, µM (titrated, usually from 9.22 µM), for the others: at the highest dose activation, negative = inhibition, hits mostly activators; 320,000 tested, 2.8% active; AID 485297; also: % of control where 0% means no effect; nearly all actives have a fitted effect of over 60% in size
#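 Cell-based reporter: Huh7 stable for Rab9 promoter-driven luciferase, plated in reduced-serum medium with 10% FBS at 1500 cells/well, compound-treated 24 h at 37 °C, luminescence read after 10 min reagent.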
# Starred values were filed as active, the others as inactive; ? = inconclusive; / = no result given; [ ] = another dose, or the depositor's remark. Calls follow the shape of the dose curve; as a rule, active = well fitted curve in the direction sought with a large enough effect; inconclusive = small, poorly fitted or top-dose-only effect, or another doubt; inactive = no such curve, though single readings can be large; an effect the other way counts as inactive or inconclusive. Potency is read from the fitted curve at half-maximal effect.
SMILES,NPC1 promoter act,ELG1 DNA repair,SMN2 splice up,FLuc modulator,ELG1 genotoxic,Rab9 promoter act
CC(C)CN1CCC(=O)N(CCSc2ccccc2)CC1,1.6µM*,?,/,24µM*,?,1.6µM*
O=C1/C(=C/c2ccc([N+](=O)[O-])cc2)CCC1C1CCCC1 (centres undefined),-6%,?,/,0.76µM*,13%,-1%[1.84 µM]
Cc1cccc(C(=O)NCc2nnc(SCC(=O)Nc3nncs3)n2C)c1,0%,10%,/,-1%,-4%,10%
Cc1cc(NC(=O)OC2CCCCC2)ccc1[N+](=O)[O-],2.8µM*,?,/,7.6µM*,22%,2.8µM*
COc1ccc(/C=N/c2nc3ccccc3n2CCN2CCCCC2)cc1OC,-3%,6%,7%,-9%,0%,-2%
COCCOC(=O)N/C=C\c1nc2ccccc2c(=O)[nH]1,-7%,5%,18%,?,6%,0%
COc1ccc(-c2cc3ccccc3[nH]2)cc1,3.5µM*,?,/,4.8µM*,?,2µM*
COCCOC(=O)C1=C(C)NC(=O)N(C(C)=O)C1c1ccc(Cl)cc1 (centres undefined),0%,16%,-3%,-1%,3%,-1%
C/C(=C\C(=O)Nc1nccs1)c1ccccc1,/,/,?,9.5µM*,/,/
CCC(=O)Nc1ccc(-c2nc3ncccc3o2)cc1C,/,/,?,-18%,/,/
CN(CC(=O)Nc1ccccc1Br)C(=O)c1sccc1-c1ccccc1,-1%,-19%,/,5%,-1%,0%
Cc1ccc2cc(/C=N/Nc3nc4ccccc4[nH]3)c(Cl)nc2c1,2.8µM*,?,5µM*,0.085µM*,?,0.63µM*
CCOc1ccc(N2Nc3n[nH]c(N)c3N2)cc1,?,?,?,19µM*,?,?
COc1cccc(/C=C2\CCC(C3CCCC3)C2=O)c1OC (centres undefined),2.8µM*,?,/,1.1µM*,?,4µM*
COc1ccc(-c2[nH]ncc2/C=N/NC(=O)c2cccc([N+](=O)[O-])c2)cc1OC,-7%,?,/,-5%,-1%,-9%
COc1ccc2nc(C)cc(N/N=C/c3ccccc3)c2c1,-2%,-9%,/,9.5µM*,4%,-5%
CCOc1ccc(C(=O)CC(=O)C(=O)NCCc2ccc(OC)c(OC)c2)cc1,-1%,-9%,-24%,5%,-3%,2%
COc1cc2cc(CN(Cc3cccs3)C(=S)Nc3ccc(C)cc3)c(=O)[nH]c2cc1OC,-4%,5.2µM*,?,1%,-2%,1%
O=C(CSc1nc2nccnc2c(=O)n1CCc1c[nH]c2ccccc12)Nc1ccc(F)cc1,/,/,/,-5%,/,/
Cc1cc(-c2ccccc2)n2nc(-c3ccc(Cl)cc3)cc2n1,/,/,/,-2%,/,/
O=S(=O)(/N=C(/Nc1nccs1)c1ccc(F)cc1)c1ccccc1,/,-8%,/,/,0%,/
CC1CCN(C(=O)c2ccc3c(c2NCCO)C(=O)c2ccccc2C3=O)CC1,1%,?,24%,-19%,-14%,-5%
O=C(NCCS(=O)(=O)N1CCN(c2ccccc2F)CC1)c1ccccc1C(F)(F)F,/,/,/,-7%,/,/
COc1ccc(C(=O)/C=C/c2ccc(F)cc2)c(OC(=O)c2ccc([N+](=O)[O-])cc2)c1,12%,?,4%,9.5µM*,?,-2%
CCCCCNC(=O)c1cc2c(=O)n3ccccc3nc2n1C,/,/,/,2%,/,/
SMILES,NPC1 promoter act,ELG1 DNA repair,SMN2 splice up,FLuc modulator,ELG1 genotoxic,Rab9 promoter act
COc1ccc(CCN2CC(C(=O)Nc3ccc(S(C)(=O)=O)cc3)CC2=O)cc1OC (centres undefined),1%,8%,/,4%,-1%,-4%
Oc1c(C=Nc2cccnc2)sc2ccccc12,5%,?,24%,1.9µM*,?,5%
CCN(CC)c1ccc(C=C2C(=O)OC3(CCCC3)OC2=O)cc1,-1%,?,-1%,?,5%,-2%
O=C(Nc1ccc2c3c(cccc13)CC2)c1ccc(Br)o1,19%,?,2%,19µM*,?,29%
O=C(COC(=O)c1cc(=O)[nH]c2ccccc12)c1cccs1,-2%,3%,/,12µM*,-2%,-7%
O=C(O)c1cc(-c2ccccc2)nc2nc(N3CCCCC3)sc12,-2%,19%,5%,17µM*,13%,0%
CC(=O)NC1(C(F)(F)F)C(=O)Nc2c1c(=O)[nH]c(=O)n2CCc1ccccc1 (centres undefined),2%,-15%,/,-1%,0%,-5%
CCc1ccc(NC(=O)Cc2ccc(NC3=NC4CS(=O)(=O)CC4S3)cc2)cc1 (centres undefined),0%,7%,/,?,8%,12%
O=C(Nc1nccs1)c1ccc(CSc2nnnn2-c2ccccc2)cc1,13%,23µM*,-18%,?,0%,5%
O=C(C[C@@H]1C/C=C/CC[C@@H](Cc2ccc(F)cc2)C(=O)O[C@@H](c2ccccc2)CNC1=O)NCCO,/,7.3µM*,/,/,-7%,/
CCCCN(C)C(=O)c1cc2cc3ccc(OC)cc3nc2s1,0.5µM*,?,6.3µM*,0.76µM*,?,0.45µM*
COc1ccc(/C=C2\SC(=S)N(CCC(=O)Nc3cccc(O)c3)C2=O)cc1OC,-6%,2%,/,?,10%,-2%
O=C(Nc1ccc(O)cc1)c1ccc2c(c1)C(=O)N(Cc1ccccc1)C2=O,-9%,-8%,/,2%,1%,-1%
CCc1ccc(NC(=O)CC2C(=O)N(c3cccc(OC)c3)C(=O)N2C2CCCC2)cc1 (centres undefined),/,/,/,-4%,/,/
COc1ccc(C(=O)CSc2nc3ccc([N+](=O)[O-])cc3[nH]2)cc1,2%,?,/,-1%,-6%,-2%
CC(C)(C)c1ccc(NC(=O)c2ccc(=O)[nH]n2)cc1,0.71µM*,?,/,3µM*,?,0.79µM*
CCOC(=O)Cc1c(C)nc2cc(-c3ccc(C(C)(C)C)cc3)[nH]n2c1=O,1%,?,-5%,11µM*,?,10%
N=c1oc2cc(O)ccc2cc1C(=O)Nc1ccc(F)cc1,?,?,/,2.7µM*,?,3.5µM*
CCCCN1C(=O)/C(=C/C=C2\SCCN2C)SC1=S,?,?,16µM*,13µM*,25%,3.2µM*
Cc1cccc(N=Nc2c(C)[nH]n(C(N)=S)c2=O)c1C,?,?,?,12µM*,?,4µM*
